M1 agonist – M1 muscarinic receptor agonists, primary screen, CHO-M1 cells, Fluo-4 calcium, agonist mode; AID 626, 2007; Muscarinic acetylcholine receptor M1; Fluo-4 calcium fluorescence; active compounds read high; 64,000 compounds, 3% hits; B-score at 10 µM;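 active = fluorescence rise, raw or as B-score row- and column-corrected plate score, outside the 99.7% band of its plate's samples, either direction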
Cav3 T inh – Cav3.2 calcium influx blockers – cell-based, Fluo-4 calcium fluorescence, FDSS, MLSMR library, primary screen; 100,000 compounds, 4% hits; AID 449739, 2010; Cav3.2-expressing cells; active compounds read low; Voltage-dependent T-type calcium channel subunit alpha-1H (Homo sapiens), O95180; B-score at 10 µM;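 active = single-dose well whose peak fluorescence ratio is a statistical outlier from its plate by either plate-standardised score or position-corrected B-score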
M1 antagonist – antagonists of rat M1 muscarinic receptor | CHO-M1 cells, Fluo-4 calcium, ACh EC80 antagonist mode; active compounds read low | B-score at 10 µM | 64,000 compounds, 3.4% hits;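 active = calcium fluorescence response, raw or row-and-column corrected B-score, differing from the plate sample mean either way at a set confidence level, mostly lower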
HER2 expr 66K – inhibitors of Her2 protein expression, primary screen, SKBR-3 cells, AlphaScreen, 66K library; HER2 level % of control, % at 10 µM; Receptor tyrosine-protein kinase erbB-2 (Homo sapiens), P04626; AID 645, 2007; SKBR-3 HER2 protein level, 18-24 h; active compounds read low; 65,000 compounds, 0.69% hits;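 active = HER2 level under 5% of the carrier-only control; inconclusive = no clear call, values can overlap the other calls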;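 also: lower value means stronger loss of Her2 protein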
PLAP activator – PLAP enzyme activators, biochemical, luminescence, HTS; purified PLAP enzyme, luminescent substrate read-out; active compounds read high; activation fold at 20 µM; 96,000 compounds, 1.2% hits; AID 696, 2007; in the data active = activation fold above about 2
M1 agonist conf – rat M1 muscarinic receptor agonists, confirmation, CHO-M1 cells, Fluo-4 calcium, duplicate retest | AID 1488, 2009 | 1,700 compounds, 19% hits | fluorescence change (max-min) at 10 µM | shares compounds with M1 agonist | Fluo-4 calcium fluorescence, agonist mode; actives lie on both sides;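 active = fluorescence change differs from the solvent-only DMSO control mean at a set confidence level in both duplicate runs; inconclusive = differs from solvent-only control mean in just one of two runs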;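 also: an EC20 dose of acetylcholine follows compound addition during the same imaging run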
M4 agonist ctr – agonist activity at rat M4 receptor, confirmation, counter-screen for M1 allosteric modulator project, cell-based, agonist mode; 1,700 compounds, 9% hits; shares compounds with M1 agonist; CHO M4/Gqi5 cells, Fluo-4 calcium fluorescence; actives lie on both sides; fluorescence change (max-min) at 10 µM;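 active = fluorescence change differing from the plate's solvent-only control wells at 99.7% confidence in both duplicates, whether higher or lower; inconclusive = differs from solvent controls in only one of two duplicates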
Target sequence (P08485 whole entry, looked up): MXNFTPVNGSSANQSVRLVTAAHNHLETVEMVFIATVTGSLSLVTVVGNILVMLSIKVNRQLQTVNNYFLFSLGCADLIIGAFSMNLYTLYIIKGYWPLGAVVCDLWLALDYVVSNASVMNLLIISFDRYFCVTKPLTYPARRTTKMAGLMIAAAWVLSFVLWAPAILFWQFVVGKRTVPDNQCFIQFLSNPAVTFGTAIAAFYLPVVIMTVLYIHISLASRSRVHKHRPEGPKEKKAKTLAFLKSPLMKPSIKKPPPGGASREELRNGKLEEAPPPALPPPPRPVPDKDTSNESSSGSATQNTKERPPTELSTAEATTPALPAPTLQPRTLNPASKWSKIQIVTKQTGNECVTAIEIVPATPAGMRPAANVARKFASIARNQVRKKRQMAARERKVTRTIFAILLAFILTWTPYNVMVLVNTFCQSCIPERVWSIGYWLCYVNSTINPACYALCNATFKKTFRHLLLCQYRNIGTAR
A number is an active result; . = inactive; ? = inconclusive; / = no result shown. Compounds with a hit are over-represented: about 7.9% of the library has one in this group of screens.

SMILES	M1 agonist	Cav3 T inh	M1 antagonist	HER2 expr 66K	PLAP activator	M1 agonist conf	M4 agonist ctr
Cc1nn(C)c(C)c1CN(C)C(=O)c1cnn2c1NC(c1ccccc1)CC2C(F)(F)F (centres undefined)	-3.3	.	.	.	.	-26	?
O=C(CSC(=S)N1CCOCC1)Nc1nc(-c2ccccc2)c(-c2ccccc2)o1	/	.	/	/	.	/	/
CCOc1ccc(-c2noc(COC)n2)cc1OC	3.2	.	.	.	.	.	.
COc1ccccc1CNC(=O)C(NS(=O)(=O)c1ccc2c(c1)oc(=O)n2C)C(C)C (centres undefined)	/	.	/	/	.	/	/
Cc1ccccc1S(=O)(=O)Cc1ccc(C(=O)N2CCN(c3cccc(C)c3C)CC2)o1	9.7	.	.	.	.	?	.
c1ccc(-c2nc(NCCCN3CCOCC3)c3ccccc3n2)cc1	2.6	.	.	.	.	.	.
O=C(Nc1ccccc1F)N(CCCN1CCOCC1)Cc1cc2cc3c(cc2[nH]c1=O)OCCO3	.	.	.	.	.	/	/
Cc1ccc(C2(C(F)(F)F)N=C3Sc4cc(C)ccc4N3C(=O)N2)cc1 (centres undefined)	/	/	/	/	.	/	/
NC(=O)C1CCN(c2ncnc3c2c(-c2ccccc2)cn3-c2ccccc2)CC1	3.7	.	.	.	.	?	.
COc1ccc(NC(C)=O)cc1NC(=O)CN1CCN(CC(=O)Nc2ccc(Cl)cc2)CC1	.	.	.	.	.	/	/
CCCC(=O)Nc1nc(-c2ccc3c(c2)OCCO3)cs1	3.2	.	.	.	.	.	.
CC1=C(C(=O)OCC2CCCO2)C(c2ccncc2)C2=C(CC(C)(C)CC2=O)N1 (centres undefined)	.	.	.	.	.	/	/
Cc1ccsc1C(=O)Nc1ccccc1N1CCOCC1	/	.	/	/	.	/	/
COC(=O)c1ccc(/C(O)=C(\C#N)c2nc3ccccc3s2)cc1	2.66	.	-2.39	.	.	.	.
O=C(c1oc2ccccc2c1CSCc1ccccc1)N1CCN(c2ncccn2)CC1	7	.	.	.	.	.	?
CC(=O)Nc1ccc(S(=O)(=O)N2CCCc3ccccc32)cc1	.	.	.	.	.	/	/
Cc1cc(C)c(S(=O)(=O)N(C2=NCCS2)S(=O)(=O)c2c(C)cc(C)cc2C)c(C)c1	/	.	/	/	/	/	/
COc1ccc(C2CC(c3ccccc3)Nc3nc(NC(=O)c4cccs4)nn32)cc1 (centres undefined)	.	.	.	.	.	/	/
COCC(=O)Nc1ccc(N(C)C)cc1	-2.9	.	.	.	.	-33	.
CCOC(=O)C1CCN(c2nc(-c3ccccc3)nc3c2oc2ccccc23)CC1	5.8	.	.	.	.	.	.
COc1ccc2[nH]c(=O)c(CN(Cc3nnnn3Cc3ccc(F)cc3)CC3CCCO3)cc2c1 (centres undefined)	2.61	.	.	.	.	.	.
CCc1nnc(NC(=O)CSc2nnc(-c3ccc(O)cc3)n2-c2ccccc2)s1	.	/	.	.	/	/	/
CCCCn1c(N)c(N(CCOC)C(=O)CSc2nc3ccc(C)cc3[nH]2)c(=O)[nH]c1=O	.	.	.	.	.	/	/
O=C(O)CSC1CC(=O)N(c2ccc(Cl)cc2)C1=O (centres undefined)	.	.	.	.	.	/	/
CC1(C)NC(=O)NC2(C)NC(=O)NC(C)(C)C12 (centres undefined)	.	.	.	.	.	/	/
SMILES	M1 agonist	Cav3 T inh	M1 antagonist	HER2 expr 66K	PLAP activator	M1 agonist conf	M4 agonist ctr
CCc1nnc(NC(=O)c2ccc(S(=O)(=O)N(CC)CC)cc2)s1	.	.	.	.	/	/	/
CN1CCN(C(=O)CSc2nc(-c3cccs3)cc(-c3cccs3)c2C#N)CC1	5.7	.	.	.	.	.	.
COc1cccc(-c2ccc(-c3noc(-c4ccccc4F)n3)c(OC)n2)c1	15	.	.	.	.	.	.
CCCN(CCO)Cc1ccc(Cl)c(Cl)c1	.	.	.	.	.	/	/
CCOC(=O)N1CCN(Cc2nc(-c3ccc(C)cc3)no2)CC1	2.5	.	.	.	.	.	.
CCc1c(-c2ccccc2)nc2nc(C)c(C)nn12	46	.	.	.	.	237	219
CCOC(=O)C1=C(CS(=O)(=O)c2ccccc2)NC(=O)NC1c1ccccc1 (centres undefined)	4.3	.	.	.	.	?	?
CCOc1ccc(NC(=O)CSc2nnc(Cc3cccn3C)n2-c2ccc(OC)cc2)cc1	.	.	.	.	.	/	/
COc1ccc(NC(C)=O)cc1NC(=O)CN1CCN(CC(=O)Nc2ccccc2Cl)CC1	4	.	.	.	.	?	.
COC(=O)COc1cc(C)cc2oc(=O)c(CC(=O)OC)c(C)c12	3.1	.	.	.	.	?	.
c1coc(-c2nc3c4c5c(sc4ncn3n2)CCCC5)c1	.	/	.	.	.	/	/
COc1ccccc1NC(=O)CN1CCN(CC(=O)Nc2cc(NC(C)=O)ccc2OC)CC1	3.7	.	.	.	.	?	.
COc1cccc2cc(-c3nnc(SCC(=O)Nc4nc(C)cs4)n3C)oc12	3.9	.	.	.	.	?	.
COc1ccccc1NC(=O)CC1C(=O)NCCN1C(=O)Nc1ccc(Cl)c(Cl)c1 (centres undefined)	-2.1	.	.	/	.	?	?
CCOC(=O)N1CCN(C2=Nc3cccc4cccc2c34)CC1	8.53	.	-10.6	.	.	107	?
Clc1ccc(Sc2cc(Cl)c(-c3ccccc3)nn2)cc1	/	.	/	/	.	/	/
O[C@@H]([C@H](O)[C@H](O)CBr)[C@H](O)CBr	/	.	/	/	/	/	/
CN(Cc1ccccc1)S(=O)(=O)c1cccc2cccnc12	/	.	/	/	.	/	/
Cc1ccccc1NC(=O)N1CCCC(c2nc(-c3ccc(F)cc3)no2)C1 (centres undefined)	.	.	.	.	.	/	/

High-throughput results deposited in PubChem BioAssay by several laboratories.
